Values joined by “and” are separate entries in the source; they are usually repeats but may differ in a detail not shown here. Identical values can stand only once. For some assays here: Entries with a potency or affinity are not part of this list. Active and inactive are the calls of the source. Rule as the data show it, unless noted: active = parasite load remaining mostly below about 12% (no sharp cut-off); inactive = mostly above about 10%.
Assays:
[1] = polyglutamine-triggered caspase-3 activation inhibitors, cell-based (AID 1583); conditions: polyglutamine-induced caspase-3 activation, cell assay; stronger effect = higher value;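 tested at 10 µM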
[2] = suppressors of polyQ aggregation in yeast, 75Q-TubU reporter (AID 1593); conditions: Yeast 75Q polyglutamine aggregation reporter
[3] = rescue of polyQ-huntingtin neuronal dysfunction in worms, whole organism, C. elegans mechanosensory neurons, N-terminal huntingtin (AID 1599); conditions: touch response, stronger effect = higher value
[4] = inhibitors of mitochondrial cytochrome c release, biochemical, purified mitochondria (AID 1603); conditions: stronger effect = lower value;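 also: mouse liver mitochondria challenged with calcium chloride; signal normalized to the plate average as 100%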
[5] = inhibitors of polyQ protein aggregation (AID 1604); conditions: polyglutamine-induced protein aggregation inhibition assay; stronger effect = higher value; tested at 2.5 µM
[6] = enhancers of glutamate uptake in motor neurons, MN-1 cell line (AID 1612); conditions: MN-1 motor neuron cells, stronger effect = higher value;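 also: tested at 1 µM final; 0% = mean of DMSO vehicle wells on each plate; positive means more glutamate uptake than control and negative means less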
[7] = reducers of polyQ inclusions in PC12 cells, cell-based, NGF-treated PC12, GFPQ80 (AID 1614); conditions: PC12 NGF-treated GFP-polyQ80 inclusion reduction;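 also: lower means fewer inclusions and 0 means no inclusions at all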
[8] = suppressors of polyglutamine aggregation in yeast, 75Q-TubH (AID 1616); conditions: S. cerevisiae 75Q-TubH polyglutamine aggregation suppression; stronger effect = higher value
[9] = liver-stage malaria parasite growth inhibition, primary screen, cell-based, HepG2, luciferase luminescence, HepG2 viability (AID 624349);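 also: 100% = mean of DMSO negative control wells on the same plate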; conditions: P. berghei liver stage in HepG2, luciferase luminescence, concentration not given here; parasite load remaining: stronger effect = lower value; viability: measured here: HepG2 viability without parasites
[10] = molecular target: 6-phosphogluconate dehydrogenase, decarboxylating (Homo sapiens) (UniProt P52209); assay: 6PGD enzyme inhibitors, primary screen, biochemical, human, recombinant enzyme, NADPH absorbance (AID 1159550;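 active = at least 20% inhibition of 6-phosphogluconate dehydrogenase activity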); conditions: recombinant 6PGD, NADPH absorbance 341 nm; at 10 µM; stronger effect = higher value
[11] = differential killing of epithelial or mesenchymal cells, primary screen, imaging, PC-3E GFP, TEM4-18 mCherry, co-culture (AID 1345086;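 active = compounds killing one labelled cell type while sparing the other, by normalised counts and ratio limits, not self-fluorescent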;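 as to all read-outs here: cells exposed to compound for 72 h before imaging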;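 as to red/green cell ratio (normalised): normalised mesenchymal count divided by normalised epithelial count so high means epithelial killing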); conditions: imaging cell counts, at 1 µM; for red/green cell ratio (normalised): actives lie on both sides, counts scaled to control wells, 1 = unselective
[12] = sensitizers of A549 cells to miR-34 induction, primary screen, imaging, A549 dox-inducible miR-34, nuclei and caspase counts (AID 1347080;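 active = compounds whose cell count with miR-34 switched on is under 0.7 times the count with it off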); conditions: A549 miR-34 inducible, Hoechst nuclei count, 48 h
[13] = molecular target: NAD(+) hydrolase SARM1 (Homo sapiens) (UniProt Q6SZW1); assay: SARM1 TIR NADase inhibitors, cell lysate, NAD-Glo luminescence (AID 1508614;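 active = compound whose remaining NAD level is above about 45 nM, limit read from the data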;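 also: higher remaining NAD means stronger inhibition of SARM1 NADase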); conditions: SAM-TIR HEK293T lysate NADase, at 1 µM, stronger effect = higher value
[14] = molecular target: Mitogen-activated protein kinase 7 (Homo sapiens) (UniProt Q13164); assay: ERK5 transactivation activators in reporter cells, primary screen, cell-based, HTS (AID 1508626;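 active = luciferase signal above three times the same-plate solvent-only control wells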;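 also: luciferase driven by Gal4-ERK5 fusion binding five Gal4 sites before minimal TATA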); conditions: HeLa Gal4-ERK5 transactivation, 18 h, at 5 µM, stronger effect = higher value
[15] = measured here: epithelial PC-3E GFP cell survival
[16] = measured here: mesenchymal TEM4-18 mCherry cell survival
[17] = stronger effect = lower value, cell number ratio, induced over uninduced
[18] = measured here: relative caspase fold change +Dox/-Dox
[19] = measured here: total cells with miR-34 induction, stronger effect = lower value
[20] = measured here: total cells without miR-34 induction

Chain of 6-phosphogluconate dehydrogenase, decarboxylating (Homo sapiens) (P52209 whole entry, looked up): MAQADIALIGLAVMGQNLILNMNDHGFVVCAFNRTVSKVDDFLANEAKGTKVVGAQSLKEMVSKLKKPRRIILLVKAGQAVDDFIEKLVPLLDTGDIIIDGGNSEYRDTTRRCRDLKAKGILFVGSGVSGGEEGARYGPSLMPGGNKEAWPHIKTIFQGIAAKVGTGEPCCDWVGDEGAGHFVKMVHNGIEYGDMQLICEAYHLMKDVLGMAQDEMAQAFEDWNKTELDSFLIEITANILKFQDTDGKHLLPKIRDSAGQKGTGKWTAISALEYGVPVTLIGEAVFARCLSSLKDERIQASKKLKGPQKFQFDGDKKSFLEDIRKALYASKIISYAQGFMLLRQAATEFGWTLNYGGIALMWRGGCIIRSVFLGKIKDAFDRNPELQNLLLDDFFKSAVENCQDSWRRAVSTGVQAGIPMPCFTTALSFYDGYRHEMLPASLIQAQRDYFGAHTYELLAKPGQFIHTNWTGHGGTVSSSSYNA
Chain of Mitogen-activated protein kinase 7 (Homo sapiens) (Q13164 whole entry, looked up, the tested form may be a part): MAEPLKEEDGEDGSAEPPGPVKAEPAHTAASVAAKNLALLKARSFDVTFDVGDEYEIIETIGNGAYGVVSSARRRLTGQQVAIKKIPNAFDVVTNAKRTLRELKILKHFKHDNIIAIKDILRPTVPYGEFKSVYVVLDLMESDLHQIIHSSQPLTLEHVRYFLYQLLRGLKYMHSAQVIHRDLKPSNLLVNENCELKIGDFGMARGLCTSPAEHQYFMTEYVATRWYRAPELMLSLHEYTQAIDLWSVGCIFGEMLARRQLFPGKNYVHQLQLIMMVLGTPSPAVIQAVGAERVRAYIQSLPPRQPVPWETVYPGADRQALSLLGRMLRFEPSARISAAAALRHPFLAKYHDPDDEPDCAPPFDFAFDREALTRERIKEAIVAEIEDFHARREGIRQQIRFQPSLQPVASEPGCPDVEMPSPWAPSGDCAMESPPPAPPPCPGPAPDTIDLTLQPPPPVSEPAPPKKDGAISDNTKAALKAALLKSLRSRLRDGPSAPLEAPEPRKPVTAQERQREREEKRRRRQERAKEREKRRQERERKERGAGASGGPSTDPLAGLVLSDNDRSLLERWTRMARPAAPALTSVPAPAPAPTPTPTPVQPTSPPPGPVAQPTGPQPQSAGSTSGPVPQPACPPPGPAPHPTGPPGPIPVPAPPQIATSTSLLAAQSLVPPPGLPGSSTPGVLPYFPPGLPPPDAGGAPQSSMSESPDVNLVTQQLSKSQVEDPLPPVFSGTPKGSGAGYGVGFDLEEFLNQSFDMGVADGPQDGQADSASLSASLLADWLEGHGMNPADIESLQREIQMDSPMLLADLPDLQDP
Chain of NAD(+) hydrolase SARM1 (Homo sapiens) (Q6SZW1 whole entry, looked up, the tested form may be a part): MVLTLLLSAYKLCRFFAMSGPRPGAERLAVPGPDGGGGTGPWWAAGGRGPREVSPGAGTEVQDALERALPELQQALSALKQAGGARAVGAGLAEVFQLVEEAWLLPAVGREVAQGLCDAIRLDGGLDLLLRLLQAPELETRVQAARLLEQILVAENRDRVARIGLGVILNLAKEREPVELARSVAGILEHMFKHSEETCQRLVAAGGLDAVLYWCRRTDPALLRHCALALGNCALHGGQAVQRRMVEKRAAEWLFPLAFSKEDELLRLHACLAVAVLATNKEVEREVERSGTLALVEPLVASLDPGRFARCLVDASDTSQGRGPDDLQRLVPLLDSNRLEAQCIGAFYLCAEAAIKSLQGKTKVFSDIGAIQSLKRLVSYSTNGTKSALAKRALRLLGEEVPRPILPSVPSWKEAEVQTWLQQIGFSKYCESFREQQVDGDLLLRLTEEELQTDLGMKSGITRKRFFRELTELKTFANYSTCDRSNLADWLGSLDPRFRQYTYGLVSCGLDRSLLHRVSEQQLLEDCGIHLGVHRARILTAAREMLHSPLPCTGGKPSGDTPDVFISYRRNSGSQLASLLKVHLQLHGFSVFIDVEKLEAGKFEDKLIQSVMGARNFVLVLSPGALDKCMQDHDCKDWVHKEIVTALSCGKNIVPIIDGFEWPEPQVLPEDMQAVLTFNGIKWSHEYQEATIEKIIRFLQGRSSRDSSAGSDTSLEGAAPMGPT

Structure (SMILES) | inhibition [1] | score [2] | rescue above control [3] | cytochrome c release ratio [4] | inhibition of aggregation [5] | glutamate uptake change [6] | inclusion score [7] | aggregation suppression score [8] | parasite load remaining [9] | viability [9] | inhibition [10] | red/green cell ratio (normalised) [11] | normalised cell number [11, 15] | normalised cell number [11, 16] | fold change [12, 17] | fold change [12, 18] | cell count [12, 19] | cell count [12, 20] | remaining NAD [13] | luciferase signal [14]
O=C(O)CN(CCN(CC(=O)O)CC(=O)O)CC(=O)O | 13.2% | 1.69 | -6.51 | 0.54 | 72.4% | -23.4% | 1.5 | 1.43 | 74.6% (inactive) and 69.8% (inactive) | 73.4% and 97.7% | 8.13% (inactive) | 1.05 (inactive) and 0.92 (inactive) | 1.05 and 1.23 | 1.11 and 1.13 | 0.899 (inactive) | 3.42 | 11600 | 12900 | 10 nM (inactive) | –
COc1ccc2cc([C@H](C)CO)ccc2c1 | – | – | – | – | – | – | – | – | 184% (inactive) and 65% (inactive) | 85.1% and 144% | 2.43% (inactive) | 1.04 (inactive) | 1.15 | 1.2 | 0.861 (inactive) | 3.55 | 11000 | 12800 | 10 nM (inactive) | 32 AU (inactive)
COc1cc2ccc(=O)oc2cc1O | -26.2% | 1.15 | 11.4 | 0.77 | 0% | 13.8% | 2 | 1.62 | 104% (inactive) and 103% (inactive) | 106% and 66.2% | -1.14% (inactive) | 1.11 (inactive) | 0.86 | 0.96 | 0.946 (inactive) | 1.18 | 8620 | 9110 | – | 40 AU (inactive)
CC(=C(CCOP(=O)(O)O)SC(=O)c1ccccc1)N(C=O)Cc1cnc(C)nc1N | 9.82% | 1.37 | 3.18 | 0.86 | 39.4% | 18.4% | 2 | 0.998 | – | – | -10.8% (inactive) | 0.95 (inactive) | 1.05 | 1 | – | – | – | – | 10 nM (inactive) | –
O=c1ccc2cc(O)c(O)cc2o1 | – | – | – | – | – | – | – | – | 19.5% (inactive) and 73.2% (inactive) | 92.8% and 68.7% | 2.61% (inactive) | 1.16 (inactive) | 0.88 | 1.02 | 0.832 (inactive) | 1.64 | 6390 | 7680 | – | 72 AU (inactive)

— PubChem BioAssay
